This note sets out measurements from article PMC7862700, “An all-to-all approach to the identification of sequence-specific readers for epigenetic DNA modifications on cytosine”.

Common to all, as to assay: DAPPL (digital affinity profiling via proximity ligation, sequencing); 10 mM Tris-HCl pH 7.5, 50 mM NaCl, 1 mM DTT, 4% glycerol, room temperature, 30 min; GST-TFs on glutathione beads, 16-mer random dsDNA library, 0.1% formaldehyde crosslink after washing; high values mean tight binding
Common to all, as to conditions: protein: recombinant; tags: N-terminal GST; dsDNA, one strand shown

One experiment deals with T1, FLI1 (Homo sapiens, UniProt Q01543 1-452).
T1 sequence: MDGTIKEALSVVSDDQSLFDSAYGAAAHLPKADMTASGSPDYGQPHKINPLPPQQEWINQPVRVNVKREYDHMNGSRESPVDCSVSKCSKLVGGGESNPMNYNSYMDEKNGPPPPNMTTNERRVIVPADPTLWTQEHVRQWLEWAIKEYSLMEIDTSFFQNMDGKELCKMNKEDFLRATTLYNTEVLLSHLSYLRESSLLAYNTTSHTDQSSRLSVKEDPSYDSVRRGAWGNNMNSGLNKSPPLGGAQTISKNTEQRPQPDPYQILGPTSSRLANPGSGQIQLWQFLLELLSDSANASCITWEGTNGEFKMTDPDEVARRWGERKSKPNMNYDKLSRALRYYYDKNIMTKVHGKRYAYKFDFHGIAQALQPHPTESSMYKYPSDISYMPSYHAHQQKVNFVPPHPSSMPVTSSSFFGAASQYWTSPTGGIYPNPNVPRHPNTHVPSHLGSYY
The procedure, abridged:
(§1)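 After expression in yeast as GST fusions, human transcription factors were bound to glutathione beads, DNA-barcoded and mixed with a tag-only sample. The pools were incubated with 200 nmole of a 16-mer random double-stranded DNA library in Tris/NaCl/DTT/glycerol buffer (30 min, room temperature), washed and crosslinked with 0.1% formaldehyde. Proximity ligation with BsaI/T4 ligase ran for 1 h at 37 °C, before PCR amplification and sequencing on an Illumina NextSeq500. Binding signal is a hexamer's read frequency for a factor divided by its frequency for the tag-only sample.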

The target in another experiment is T2, ELK1 (Homo sapiens, UniProt P19419 1-428).
T2 sequence: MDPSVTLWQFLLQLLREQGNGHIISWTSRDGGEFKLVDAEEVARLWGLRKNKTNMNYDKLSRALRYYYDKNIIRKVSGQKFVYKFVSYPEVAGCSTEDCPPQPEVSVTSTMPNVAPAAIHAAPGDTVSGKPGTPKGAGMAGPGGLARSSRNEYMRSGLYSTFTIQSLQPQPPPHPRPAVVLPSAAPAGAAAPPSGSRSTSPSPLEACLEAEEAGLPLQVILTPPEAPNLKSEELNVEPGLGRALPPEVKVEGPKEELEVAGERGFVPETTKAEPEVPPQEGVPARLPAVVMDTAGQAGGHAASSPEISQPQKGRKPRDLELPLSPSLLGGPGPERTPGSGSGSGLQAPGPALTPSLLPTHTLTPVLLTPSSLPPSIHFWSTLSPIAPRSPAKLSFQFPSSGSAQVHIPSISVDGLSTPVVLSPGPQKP
An outline of the steps:
as §1

The target in the next experiment is T3, GABPA (Homo sapiens, UniProt Q06546 1-454).
T3 sequence: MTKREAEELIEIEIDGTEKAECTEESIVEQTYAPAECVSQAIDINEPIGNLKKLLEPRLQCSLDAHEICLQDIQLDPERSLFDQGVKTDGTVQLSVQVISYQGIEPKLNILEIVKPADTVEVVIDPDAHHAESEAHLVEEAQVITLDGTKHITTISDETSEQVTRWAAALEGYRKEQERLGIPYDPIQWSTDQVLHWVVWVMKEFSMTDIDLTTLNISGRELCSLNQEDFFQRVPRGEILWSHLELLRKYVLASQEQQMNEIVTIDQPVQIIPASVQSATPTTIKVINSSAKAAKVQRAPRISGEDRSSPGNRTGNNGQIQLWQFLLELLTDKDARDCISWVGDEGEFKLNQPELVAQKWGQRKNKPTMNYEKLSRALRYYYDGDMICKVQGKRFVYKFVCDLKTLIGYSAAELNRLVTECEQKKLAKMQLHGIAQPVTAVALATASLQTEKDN
The procedure, abridged: as §1

In a further experiment the target is T4, ERG (Homo sapiens, UniProt P11308 1-479).
T4 sequence: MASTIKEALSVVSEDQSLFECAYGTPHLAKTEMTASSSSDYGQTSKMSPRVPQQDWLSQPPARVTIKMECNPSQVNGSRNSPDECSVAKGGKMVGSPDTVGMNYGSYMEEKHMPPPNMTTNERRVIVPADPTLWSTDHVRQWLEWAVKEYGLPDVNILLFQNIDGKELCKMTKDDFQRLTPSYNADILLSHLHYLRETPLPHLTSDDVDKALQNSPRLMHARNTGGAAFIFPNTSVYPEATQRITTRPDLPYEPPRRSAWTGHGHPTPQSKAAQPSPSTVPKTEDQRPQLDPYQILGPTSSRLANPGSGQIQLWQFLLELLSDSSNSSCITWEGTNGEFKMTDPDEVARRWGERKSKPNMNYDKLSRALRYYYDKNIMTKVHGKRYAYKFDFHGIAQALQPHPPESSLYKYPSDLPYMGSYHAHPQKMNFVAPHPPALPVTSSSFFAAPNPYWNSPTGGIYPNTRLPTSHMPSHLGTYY
The procedure, abridged: as §1

For another experiment, the target named is ELF1 (Homo sapiens, UniProt P32519 1-619). An outline of the steps: as §1
Sequence of ELF1 (P32519 whole entry): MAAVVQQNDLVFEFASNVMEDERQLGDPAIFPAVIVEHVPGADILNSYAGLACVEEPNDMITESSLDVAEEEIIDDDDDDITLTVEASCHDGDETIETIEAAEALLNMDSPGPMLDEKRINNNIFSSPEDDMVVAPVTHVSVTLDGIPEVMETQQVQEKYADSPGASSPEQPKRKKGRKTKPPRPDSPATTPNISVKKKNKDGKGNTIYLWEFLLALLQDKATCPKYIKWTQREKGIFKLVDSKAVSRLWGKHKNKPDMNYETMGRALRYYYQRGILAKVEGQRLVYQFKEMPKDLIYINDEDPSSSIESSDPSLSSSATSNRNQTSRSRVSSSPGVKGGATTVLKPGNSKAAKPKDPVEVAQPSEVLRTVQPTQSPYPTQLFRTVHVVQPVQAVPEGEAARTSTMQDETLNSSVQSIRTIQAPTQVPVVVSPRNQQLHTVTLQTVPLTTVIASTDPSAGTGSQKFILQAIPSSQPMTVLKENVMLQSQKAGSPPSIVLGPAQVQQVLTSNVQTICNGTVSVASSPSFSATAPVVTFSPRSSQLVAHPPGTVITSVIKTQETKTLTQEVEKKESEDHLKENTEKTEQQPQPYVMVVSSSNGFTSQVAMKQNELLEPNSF
The target of the next experiment is T5, EHF (Homo sapiens, UniProt Q9NZC4 1-300).
T5 sequence: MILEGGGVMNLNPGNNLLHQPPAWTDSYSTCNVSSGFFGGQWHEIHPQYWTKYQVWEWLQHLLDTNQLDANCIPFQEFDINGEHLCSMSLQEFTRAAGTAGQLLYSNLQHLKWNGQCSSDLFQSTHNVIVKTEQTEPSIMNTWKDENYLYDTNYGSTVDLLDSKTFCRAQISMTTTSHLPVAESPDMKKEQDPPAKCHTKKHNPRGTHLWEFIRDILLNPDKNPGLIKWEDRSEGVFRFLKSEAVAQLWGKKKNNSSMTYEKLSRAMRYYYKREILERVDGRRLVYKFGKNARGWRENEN
An outline of the steps: as §1

A further experiment addresses SPI1 (Homo sapiens, UniProt P17947 1-270). The procedure, abridged: as §1
For another experiment, the target named is SPIB (Homo sapiens, UniProt Q01892 1-262). The procedure, abridged: as §1
Sequence of SPIB (Q01892 whole entry): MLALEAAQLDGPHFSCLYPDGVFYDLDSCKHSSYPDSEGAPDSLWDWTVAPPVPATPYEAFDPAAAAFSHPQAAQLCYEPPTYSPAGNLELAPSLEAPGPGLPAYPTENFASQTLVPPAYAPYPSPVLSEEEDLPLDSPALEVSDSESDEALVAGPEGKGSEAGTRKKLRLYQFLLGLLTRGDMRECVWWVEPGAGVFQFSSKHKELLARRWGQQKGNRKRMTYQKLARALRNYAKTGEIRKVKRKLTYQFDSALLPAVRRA
For another experiment, the target named is T6, ELK3 (Homo sapiens, UniProt P41970 1-407).
T6 sequence: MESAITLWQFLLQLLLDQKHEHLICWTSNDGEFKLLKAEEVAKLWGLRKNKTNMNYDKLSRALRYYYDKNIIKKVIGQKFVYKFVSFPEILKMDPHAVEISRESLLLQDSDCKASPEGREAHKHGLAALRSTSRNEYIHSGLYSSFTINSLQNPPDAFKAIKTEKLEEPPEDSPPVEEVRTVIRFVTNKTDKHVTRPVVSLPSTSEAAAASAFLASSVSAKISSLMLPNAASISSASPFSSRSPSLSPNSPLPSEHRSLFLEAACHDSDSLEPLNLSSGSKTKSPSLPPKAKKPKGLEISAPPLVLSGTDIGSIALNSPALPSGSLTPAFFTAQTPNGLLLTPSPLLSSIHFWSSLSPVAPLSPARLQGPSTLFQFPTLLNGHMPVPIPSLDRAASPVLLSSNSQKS
An outline of the steps:
as §1

Consider ATCACC, for which the binding signal was 1.17 fold enrichment (6-mer frequency, TF over GST control) in the experiment with FLI1; 1.18 fold enrichment (6-mer frequency, TF over GST control) with ELK1; 1.13 fold enrichment (6-mer frequency, TF over GST control) with GABPA; 1.14 fold enrichment (6-mer frequency, TF over GST control) with ERG; 1.19 fold enrichment (6-mer frequency, TF over GST control) with ELF1; 1.1 fold enrichment (6-mer frequency, TF over GST control) with EHF. In addition, the binding signal in the experiment with SPI1 is 1.11 fold enrichment (6-mer frequency, TF over GST control); in the experiment with SPIB it was 1.03 fold enrichment (6-mer frequency, TF over GST control); with ELK3 it was 1.27 fold enrichment (6-mer frequency, TF over GST control).

Consider CGCGCT, for which the binding signal with FLI1 is 1.25 fold enrichment (6-mer frequency, TF over GST control); with ELK1, 1.32 fold enrichment (6-mer frequency, TF over GST control); in the experiment with GABPA, 1.13 fold enrichment (6-mer frequency, TF over GST control); in the experiment with ERG, 1.13 fold enrichment (6-mer frequency, TF over GST control); in the experiment with ELF1 it was 1.18 fold enrichment (6-mer frequency, TF over GST control); in the experiment with EHF it was 1.17 fold enrichment (6-mer frequency, TF over GST control). Further, the binding signal was 1.1 fold enrichment (6-mer frequency, TF over GST control) with SPI1; 1.27 fold enrichment (6-mer frequency, TF over GST control) with SPIB; 1.21 fold enrichment (6-mer frequency, TF over GST control) with ELK3.

Take CTCGAC: the binding signal in the experiment with FLI1 is 1.49 fold enrichment (6-mer frequency, TF over GST control); in the experiment with ELK1, 1.47 fold enrichment (6-mer frequency, TF over GST control); with GABPA it was 1.53 fold enrichment (6-mer frequency, TF over GST control); in the experiment with ERG it was 1.47 fold enrichment (6-mer frequency, TF over GST control); with ELF1, 1.53 fold enrichment (6-mer frequency, TF over GST control); in the experiment with EHF, 1.46 fold enrichment (6-mer frequency, TF over GST control). The binding signal is 1.34 fold enrichment (6-mer frequency, TF over GST control) in the experiment with SPI1; 1.33 fold enrichment (6-mer frequency, TF over GST control) with SPIB; 1.36 fold enrichment (6-mer frequency, TF over GST control) with ELK3.

Regarding CTGCCT, the binding signal in the experiment with FLI1 was 1.2 fold enrichment (6-mer frequency, TF over GST control); with ELK1 it was 1.28 fold enrichment (6-mer frequency, TF over GST control); with GABPA, 1.33 fold enrichment (6-mer frequency, TF over GST control); with ERG it was 1.18 fold enrichment (6-mer frequency, TF over GST control); with ELF1, 1.34 fold enrichment (6-mer frequency, TF over GST control); with EHF, 1.33 fold enrichment (6-mer frequency, TF over GST control). Further, the binding signal with SPI1 was 1.27 fold enrichment (6-mer frequency, TF over GST control); with SPIB it was 1.21 fold enrichment (6-mer frequency, TF over GST control); with ELK3, 1.04 fold enrichment (6-mer frequency, TF over GST control).

ACTATG: the binding signal is 1.23 fold enrichment (6-mer frequency, TF over GST control) with FLI1; 1.28 fold enrichment (6-mer frequency, TF over GST control) in the experiment with ELK1; 1.37 fold enrichment (6-mer frequency, TF over GST control) in the experiment with GABPA; 1.19 fold enrichment (6-mer frequency, TF over GST control) with ERG; 1.21 fold enrichment (6-mer frequency, TF over GST control) with ELF1; 1.25 fold enrichment (6-mer frequency, TF over GST control) with EHF. The binding signal is 1.14 fold enrichment (6-mer frequency, TF over GST control) with SPI1; 1.31 fold enrichment (6-mer frequency, TF over GST control) with SPIB; 1.2 fold enrichment (6-mer frequency, TF over GST control) with ELK3.

Consider TTCTGG, for which the binding signal in the experiment with FLI1 was 1.36 fold enrichment (6-mer frequency, TF over GST control); with ELK1 it was 1.16 fold enrichment (6-mer frequency, TF over GST control); in the experiment with GABPA it was 1.32 fold enrichment (6-mer frequency, TF over GST control); in the experiment with ERG, 1.31 fold enrichment (6-mer frequency, TF over GST control); with ELF1, 1.14 fold enrichment (6-mer frequency, TF over GST control); with EHF, 1.2 fold enrichment (6-mer frequency, TF over GST control). For the same sequence, the binding signal in the experiment with SPI1 is 1.24 fold enrichment (6-mer frequency, TF over GST control); with SPIB, 1.18 fold enrichment (6-mer frequency, TF over GST control); in the experiment with ELK3, 1.48 fold enrichment (6-mer frequency, TF over GST control).

As to ATATCA, the binding signal with FLI1 is 1.23 fold enrichment (6-mer frequency, TF over GST control); with ELK1, 1.24 fold enrichment (6-mer frequency, TF over GST control); in the experiment with GABPA, 1.22 fold enrichment (6-mer frequency, TF over GST control); with ERG, 1.14 fold enrichment (6-mer frequency, TF over GST control); with ELF1 it was 1.2 fold enrichment (6-mer frequency, TF over GST control); with EHF it was 1.15 fold enrichment (6-mer frequency, TF over GST control). The binding signal was 1.13 fold enrichment (6-mer frequency, TF over GST control) in the experiment with SPI1; 1.14 fold enrichment (6-mer frequency, TF over GST control) in the experiment with SPIB; 1.11 fold enrichment (6-mer frequency, TF over GST control) with ELK3.

With TGGTAA, the binding signal is 1.28 fold enrichment (6-mer frequency, TF over GST control) in the experiment with FLI1; 1.33 fold enrichment (6-mer frequency, TF over GST control) in the experiment with ELK1; 1.32 fold enrichment (6-mer frequency, TF over GST control) in the experiment with GABPA; 1.28 fold enrichment (6-mer frequency, TF over GST control) with ERG; 1.28 fold enrichment (6-mer frequency, TF over GST control) in the experiment with ELF1; 1.37 fold enrichment (6-mer frequency, TF over GST control) with EHF. The binding signal is 1.28 fold enrichment (6-mer frequency, TF over GST control) with SPI1; 1.4 fold enrichment (6-mer frequency, TF over GST control) with SPIB; 1.32 fold enrichment (6-mer frequency, TF over GST control) in the experiment with ELK3.
